Screens (PubChem BioAssay)
Abs 340nm: absorbance at 340 nm; compound absorbance at 340 nm, fold over control; fold change at 10 µM; 65,000 tested, under 10 active; AID 708;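 active = at 10 µM dose, initial 340 nm absorbance at least 2 fold that of control wells; inactive = change under 2 fold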;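 also: initial absorbance extrapolated from kinetic A340 decline of NADH oxidation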
PMK inhibit: S. pneumoniae PMK inhibition | purified PMK, PK/LDH-coupled NADH absorbance 340 nm | inhibition, % at 10 µM | 0.49% of 65,000 active | AID 539;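 active = top-ranked compounds by inhibition in the single 10 µM screen, taking a fixed number of the strongest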
DPM-DC inhibit: S. pneumoniae DPM-DC inhibition; calls only at 10 µM; 0.49% of 65,000 active; purified DPM-DC, PK/LDH coupled NADH fluorescence; AID 556;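 active = the 320 compounds with the highest percent inhibition in the single-dose primary screen, excluding strongly autofluorescent ones, cut at about 32% in these data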;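 also: kinetic rate of NADH fluorescence loss reporting ADP formed by the decarboxylase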
Autofluor 339: intrinsic fluorescence of library compounds, ex339/em460 – biochemical, MLSMR library, data from DPM-DC assay, artefact control, profiling panel; 5.5% of 65,000 active; fluorescence fold increase at 10 µM; compound autofluorescence, ex339/em460 nm, NADH buffer; stronger effect = higher value; 1 = no-compound wells, NADH background;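 active = at 10 µM, mean starting fluorescence two-fold or more over control wells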;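 also: signal is the first read of a kinetic run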
Spn MK inh: blocks S. pneumoniae mevalonate kinase | purified MK, PK/LDH-coupled NADH absorbance 340 nm | 0.48% of 65,000 active | inhibition, % at 10 µM;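 active = ranked among the strongest by inhibition in the single 10 µM screen, a fixed top-ranked set picked for dose follow-up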
NADH coupling: blocks coupling enzymes of NAD/NADH assays | coupled PK/LDH NADH assays, four targets | IC50, µM (doses to about 10 µM) | 0.02% of 65,000 active;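 active = single-dose screening hits from any of four coupled enzyme assays that gave an IC50 when retested across doses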;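 also: the DPM-DC format reads NADH fluorescence rather than 340 nm absorbance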
Each line names hits and unclear results; the compound was inactive in the other large screens; [ ] = another dose, or the depositor's remark. Sampled rows, rich in hits. Any-hit rate of the full collection: about 6.5%.

CCOC(=O)N1CCC(NC(=O)C2CCN(c3ccc(N4CCOCC4)nn3)CC2)CC1	Autofluor 339 4.9 (not shown: DPM-DC inhibit)
CCOc1ccc2[nH]c(=O)c(CN(Cc3cccnc3)C(=O)Nc3ccccc3OC)cc2c1	Autofluor 339 2
CCN(CC)c1nc(N)c2c(N)nc3c(c2c1C#N)CC(c1ccccc1)O3 (centres undefined)	Autofluor 339 2.1 (not shown: DPM-DC inhibit)
O=c1oc2c(CN3CCOCC3)c(O)ccc2c2c1CCCC2	Autofluor 339 3.8 (not shown: DPM-DC inhibit)
Cc1cc2n(n1)C(c1ccco1)Nc1ccccc1-2 (centres undefined)	none
O=C(NCc1cccs1)c1cc2c(s1)-c1ccccc1OC2	Autofluor 339 2.44 (not shown: DPM-DC inhibit)
COc1ccc2nc3oc(C(=O)NCc4cccs4)cc3cc2c1	DPM-DC inhibit active, Autofluor 339 3.9
CC1(C)Cc2ccccc2-c2nc(NCCCO)n(-c3ccccc3)c(=O)c21	Autofluor 339 2.1 (not shown: DPM-DC inhibit)
CCOC(=O)c1cc(NC(=O)N2CCCCC2)c(C)nc1C	none
N#Cc1nc(-c2ccco2)oc1NCCCN1CCOCC1	Autofluor 339 3.6 (not shown: DPM-DC inhibit)
COc1cc(C(=O)OCC(=O)c2cc(C)n(C)c2C)cc(NC(=O)c2ccco2)c1OC	Autofluor 339 2.94
COc1ccc2cc(C(=O)NCc3ccco3)c(=Nc3ccc(C(=O)O)cc3)oc2c1	none
C=CCOC(=O)C1=C(C)NC(SCC(=O)NC(=O)OCC)=C(C#N)C1c1cccnc1 (centres undefined)	Autofluor 339 3.1
c1ccc(-c2oc3ncnc(NCCCN4CCOCC4)c3c2-c2ccccc2)cc1	Autofluor 339 3.8 (not shown: DPM-DC inhibit)
O=c1oc2c3c4c(cc2c(C(F)(F)F)c1CCN1CCOCC1)CCCN4CCC3	none
CCN(CC)CCCN1C(=O)C(O)=C(C(C)=O)C1c1ccc(OC)cc1OC (centres undefined)	none
COC(=O)c1sc(=S)sc1C(=O)OC	none
CCOc1ccc(N(C)S(=O)(=O)c2ccc3[nH]cc(C(=O)NCC4CCCO4)c(=O)c3c2)cc1 (centres undefined)	none
COc1ccc2[nH]c(=O)c(CN(Cc3ccc(C)cc3)Cc3nnnn3CC3CCCO3)cc2c1 (centres undefined)	Autofluor 339 2.13
Cc1ccc(NC(=O)C2CCN(S(=O)(=O)c3c(C)n[nH]c3C)CC2)nc1	none
COc1cc(NC(=O)c2cccc3c2C(=O)N(Cc2cccnc2)C3)cc(OC)c1OC	none
CCn1c(=O)c(C)nn2c3ccccc3nc12	none
CCCOc1ccc(N2C(=O)CC(N3CCC(c4nncn4CC)CC3)C2=O)cc1 (centres undefined)	none
Cc1cc(C)c(-c2cc(C(F)(F)F)no2)c(=O)[nH]1	Autofluor 339 3.7 (not shown: DPM-DC inhibit)
O=C(CCSc1nc(-c2ccco2)cc(C(F)(F)F)n1)Nc1ccc2c(c1)OCO2	none
COc1ccc(Cl)cc1NC(=O)C1CSC(c2ccncc2)=N1 (centres undefined)	none
Cc1cc(NC(=O)CCC(=O)N(c2ccccc2)C(C(=O)NCC2CCCO2)c2cccnc2)no1 (centres undefined)	none
COCC(=O)N(C)c1nnc(-c2ccccn2)s1	Autofluor 339 2
OCCN(Cc1ccccc1)Cc1ccc(F)c(F)c1	none
O=c1c2cc(N3CCOCC3)ccc2[nH]c(=S)n1CCN1CCCC1	Autofluor 339 2.6
CC(C)c1nc(N2CCOCC2)c(C#N)c2c1CCCC2	Autofluor 339 2.1 (not shown: DPM-DC inhibit)
CCCCNC(=O)c1ccc2nc(-c3ccco3)c(-c3ccco3)nc2c1	DPM-DC inhibit active
CCOC(=O)c1nnn(-c2nonc2N)c1CN(C)Cc1ccccc1	none
CCOC(=O)c1sc(=NC(=O)c2ccc(S(=O)(=O)N3CCOCC3)cc2)n(C)c1C	none
COc1ccccc1N1CCN(S(=O)(=O)c2ccc(Cl)s2)CC1	none
CCN(CC)CCNC(=O)CCn1c(=S)[nH]c2cc3c(cc2c1=O)OCO3	none
CCOC(=O)C1CCCN(c2ncnc3c2[nH]c2cccc(OC)c23)C1 (centres undefined)	Autofluor 339 3.7 (not shown: DPM-DC inhibit)
COC(=O)c1ccc(C2CC(=O)NC3=C2C(=O)CCC3)cc1 (centres undefined)	none
CCOc1nc(-c2ccccc2)ccc1-c1noc(-c2ccc(OC)c(OC)c2)n1	DPM-DC inhibit active[fluoresces]
O=S(=O)(c1ccccc1)N1CCN(c2ncnc3sc(-c4ccccc4)cc23)CC1	Autofluor 339 5.16 (not shown: DPM-DC inhibit)
CC(=O)N(C)c1ccc(NC(=O)c2cnn(C)c2)cc1	none
COc1ccc(OC)c(C2C(C(=O)c3ccco3)=C(O)C(=O)N2CCCN2CCOCC2)c1 (centres undefined)	none
COC(=O)c1c(C)nc(C)c2c(=O)oc3ccccc3c12	none
O=C(CSc1nnc(-c2ccc(Cl)s2)o1)N1CCc2ccccc21	Autofluor 339 2
COc1ccc(-c2noc(-c3ccccc3F)n2)cc1	none
O=C(NCc1ccco1)c1cc2cc3ccc(Cl)cc3nc2o1	none
Cc1cc(N2CCC(N(C)C3CCCC3)CC2)nc2cc(O)ccc12	Autofluor 339 2.17 (not shown: DPM-DC inhibit)
Cc1cc2n(n1)C(c1ccc3c(c1)OCO3)Nc1c(C)cccc1-2 (centres undefined)	Autofluor 339 2.2
Cc1cc2c(c(N)n1)c(=O)oc1ccccc12	Autofluor 339 3.7 (not shown: DPM-DC inhibit)
O=C(Nc1ccc2nn(-c3ccccc3)nc2c1)c1cccnc1	none
Cc1ccc2oc(=O)c3cc(C(=O)NCc4ccco4)sc3c2c1	Autofluor 339 2 (not shown: DPM-DC inhibit)
COC(=O)c1[nH]c2cc(OC)ccc2c1NC(=O)CCN1CCN(Cc2ccc3c(c2)OCO3)CC1	none
CCCCCNC(=O)C(C#N)c1nc2ccccc2nc1N1CCCC1 (centres undefined)	Autofluor 339 2.4
O=C(CN1CCCCC1)Nc1cccc(-n2cnnn2)c1	none
CC1CCCN(S(=O)(=O)c2cccc(-c3cn4cccnc4n3)c2)C1 (centres undefined)	Autofluor 339 3.6 (not shown: DPM-DC inhibit)
O=C(Nc1nncs1)C1c2ccccc2Oc2ccccc21	none
CCCCCn1c(=NC(C)=O)c(C#N)cc2c(=O)n3ccccc3nc21	Autofluor 339 3.6 (not shown: DPM-DC inhibit)
C=CCn1c(N)c(C(=O)Nc2ccccc2)c2nc3ccccc3nc21	none
COC(=O)c1ccc(-c2sc3nc(N4CCOCC4)c4c(c3c2N)CCCC4)o1	Autofluor 339 2.46 (not shown: DPM-DC inhibit)
CCOC(=O)C1CCCN(C(=O)CNC(=O)Cn2ccc3ccccc3c2=O)C1 (centres undefined)	none
O=C(CN1CCN(c2ncccn2)CC1)Nc1ccccc1-n1cccc1	none
CCOC(=O)C1CCN(c2ncnc3c2[nH]c2cccc(OC)c23)CC1	Autofluor 339 3.7 (not shown: DPM-DC inhibit)
CC1CC(C)CN(c2oc(-c3ccco3)nc2C#N)C1 (centres undefined)	Autofluor 339 2.2 (not shown: DPM-DC inhibit)
COc1ccc2[nH]c(=O)c(CN(Cc3cccs3)Cc3nnnn3C(C)(C)C)cc2c1	none
COC(=O)Cc1c(C)c2cc(Cl)c(OC(=O)c3ccco3)cc2oc1=O	Autofluor 339 2.1 (not shown: DPM-DC inhibit)
COc1ccc(CN2CCN(C(=O)CC(C)C)CC2)c(OC)c1OC	Spn MK inh 53.0
CC(C)OCCCNc1ncnc2c1[nH]c1ccccc12	Autofluor 339 2.65
COc1ccccc1C(=O)N(Cc1nc(-c2ccc(Cl)cc2)no1)C(C)C	none
CN(C)CCCNC(CC(=O)Nc1ccc(Cl)cc1)C(=O)O (centres undefined)	none
